Source: PubChem BioAssay (National Center for Advancing Translational Sciences (NCATS))
Shown are actives, neighbours in structure and some others; about 6.7% of the full set was active somewhere.
KB-3-1 tox – qHTS assay for MDR1-selective chemotherapeutics: Primary screen using the parental adenocarcinoma cell KB-3-1; KB-3-1 viability, CellTiter-Glo ATP luminescence, 72 h; Potency, µM (doses to about 46.1 µM), hits mostly cytotoxic; 1.4% of 400,000 active; AID 1347075, 2019; also: % is scaled to controls: 0 for no effect and ±100 for the full control effect; nearly all actives have a fitted effect of over 60% in size
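Cells are dispensed, compounds pinned in, plates held at 37 °C for 72 h, then CellTiter-Glo is added and luminescence read after 10 minutes. Cell line: parental KB-3-1 in phenol-red-free DMEM, 10% FBS.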
PINK1 expr mod – A Quantitative High throughput Screen to Identify Chemical Modulators of PINK1 Expression. PINK1 immunofluorescence, high-content cytometry, 24 h. 0.2% of 410,000 active. AID 624263, 2012. Potency, µM (doses to about 76.6 µM), inactives show at the top dose activation (PINK1 increase), hits mostly activators; active = well fitted activation curve with a large enough effect; inconclusive = small, poorly fitted or top-dose-only effect; cell line not stated here; also: % of control where 0% means no effect; nearly all actives have a fitted effect of over 65% in size
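Stable cell line treated 24 h with compounds at 5 concentrations (CCCP controls), then fixed and immunostained for PINK1 plus nuclear and cell stains; PINK1 immunofluorescence quantified by laser-scanning microplate cytometry.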
KB-V1 MDR tox – qHTS assay for MDR1-selective chemotherapeutics: Primary screen using the drug-selected MDR subline cells KB-V1. 3.4% of 400,000 active. Potency, µM (doses to about 46.1 µM), usual class: cytotoxic. KB-V1 MDR cells viability, CellTiter-Glo, 72 h; also: % is scaled to controls: 0 for no effect and ±100 for the full control effect; nearly all actives have a fitted effect of over 60% in size
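Following 72 h at 37 degrees C with compound, KB-V1 cell viability was read by CellTiter-Glo luminescence, medium being phenol-red-free DMEM plus 10% FBS; concentration-response parameters came from normalized, curve-fitted qHTS data.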
MCF10A rerep – A quantitative high throughput screen for small molecules that induce DNA re-replication in MCF 10a normal breast cells; 2.9% of 350,000 active; MCF 10A DNA re-replication, Hoechst nuclear intensity, 48 h; Potency, µM (top dose mostly 46.1 µM), without a hit: top-dose activity, positive = re-replication, actives largely listed as activators; also: % of control where 0% means no effect; nearly all actives have a fitted effect of over 50% in size
SW480 rereplic – A quantitative high throughput screen for small molecules that induce DNA re-replication in SW480 colon adenocarcinoma cells. SW480 DNA re-replication, Hoechst DNA content imaging, 48 h. 1.8% of 340,000 active. AID 624297, 2012. Potency, µM (doses to about 46.1 µM), for inactives: top-dose re-replication activation, actives largely listed as activators; also: % of control where 0% means no effect; nearly all actives have a fitted effect of over 55% in size
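Cells (250 per well) received 23 nL compound or DMSO by pin tool and were kept 48 hr at 37 C, 5% CO2. Nuclei were then stained with Hoechst for 40 min and scanned for DNA content.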
The depositor's hits bear a star; i = inactive; ? = inconclusive; · = not tested or not shown; [ ] = another dose, or the depositor's remark. Unless noted, calls follow the shape of the dose curve; as a rule, active = well fitted curve in the direction sought with a large enough effect; inconclusive = small, poorly fitted or top-dose-only effect, or another doubt; inactive = no such curve, though single readings can be large; an effect the other way counts as inactive or inconclusive. Potency is read from the fitted curve at half-maximal effect.

SMILES	KB-3-1 tox	PINK1 expr mod	KB-V1 MDR tox	MCF10A rerep	SW480 rereplic
CCN1C(=O)C2(Nc3ccccc3-c3nc4ccccc4n32)c2cc(OC)ccc21 (stereo not drawn)	?	6%	13µM*	1%	1%
COc1ccc(C(=O)c2sc(NC(C)C)nc2N)cc1OC	?	0%	?	?	0%
CN(Cc1ccc(C(C)(C)C)cc1)C(=O)c1ccc2c(=O)n3c(nc2c1)CCC3	i	2%	?	?	0%
CCc1cc(=O)[nH]c(SCCc2ccccc2)n1	13µM*	-1%	8.2µM*	?	3%
CC(=O)N1CCC(c2nc3ccccc3n2C(C)C(=O)NCc2ccccc2)CC1 (stereo not drawn)	i	·	i	·	·
CCCCN(CC)Cc1ccc(CNS(=O)(=O)c2cc3c(cc2Cl)NC(=O)CO3)o1	i	-2%	i	·	·
COCCCN=C1NN=C(c2cc(C)n(-c3ccccc3F)c2C)CS1	7.3µM*	9%	i	?	?
CCCCOc1ccc(-c2nnn(CC(=O)NCc3ccco3)n2)cc1	?	11%[38.3 µM]	4.1µM*	3%	1%
O=C(NNC(=O)c1ccncc1)Nc1ccc(Cl)cc1	i	-4%	i	0%	2%
Cc1cccc(C)c1NC(=O)C(c1ccccc1OC(F)(F)F)N1CCN(C)CC1 (stereo not drawn)	i	·	?	·	·
O=C(NC(=S)NCc1cccnc1)c1ccccc1[N+](=O)[O-]	i	6%	23µM*	1%	-32%
COc1ccccc1NC(=O)N1CCCC(C(=O)Nc2cccc(C)c2C)C1 (stereo not drawn)	i	-1%	i	124%[0.0737 µM]	-4%
CCC(c1nnnn1C(C)(C)C)N1CCN(C2CCCC2)CC1 (stereo not drawn)	i	0%	i	-16%	1%
CCOCCn1ccc2c(OCC(=O)Nc3cccc([N+](=O)[O-])c3)cccc2c1=O	i	4%	i	·	·
c1ccc(CCNc2nc3ccccc3s2)cc1	i	3%[38.3 µM]	18µM*	?	-3%
COc1ccc(F)cc1C(=O)C1CCCN(Cc2cccn2-c2ccccn2)C1 (stereo not drawn)	i	3%	i	?	?
Cc1ccc(C(=O)c2oc3ccccc3c2NC(=O)c2cc(-c3ccccc3)on2)cc1	i	0%	i	·	·
C/C=C1\NC(=O)[C@H](C)NC(=O)[C@@H](NC(=O)[C@H](Cc2ccc(O)cc2)NC(=O)[C@@H](NC(=O)/C(C)=C/C)C(C)C)[C@@H](C)OC(=O)[C@H](CCCc2ccc(O)cc2)NC(=O)[C@@H](CCC(=O)OC)NC1=O	i	1%	i	·	·
COCCNC(=O)c1cc(S(=O)(=O)N(C)C2CCCCC2)ccc1Cl	i	1%	i	·	·
COc1cccc(-c2cc(C(F)(F)F)n3nc(C(=O)Nc4c(C)n(C)n(-c5ccccc5)c4=O)cc3n2)c1	i	2%	i	-4%	4%
Cn1nnnc1Sc1ncnc2scc(-c3cc4ccccc4o3)c12	?	-2%	?	?	?
CCOC(=O)c1c(C)oc2nc(C)nc(NCCCN3CCN(c4ccc(F)cc4)CC3)c12	i	0%	i	·	·
COc1ccc(NC(=O)C2Cc3c(-c4cccc(NC(C)=O)c4)ccnc3O2)cc1 (stereo not drawn)	4.1µM*	11%	?	·	·
CC(C)(C)c1ccc(/C=C(\c2nc3ccccc3[nH]2)S(=O)(=O)c2ccccc2)cc1	?	-1%	?	5.2µM*	8.2µM*
COc1ccc(N2CCC(CNC(=O)Nc3cccc(OC)c3)C2)cc1 (stereo not drawn)	i	-1%[38.3 µM]	21µM*	?	12%
Cc1nn(-c2ccccc2)c(Cl)c1/C=N/Nc1nc2ccccc2[nH]1	?	3%	?	7.3µM*	?
Cc1ccc(C)c(S(=O)(=O)N2CCCCC2CCNC(=O)C(=O)NCc2ccccn2)c1 (stereo not drawn)	i	0%	?	3%	-9%
